Reference: PubChem BioAssay (NCATS)
Records with an inconclusive call do not appear. A call without a number means that no potency is given here. Unmarked numbers belong to inactive results. Calls of active or inactive are those of the source. Calls come from the whole dose curve; as a rule, active = well fitted inhibition curve with a large enough effect; inconclusive = small, poorly fitted or top-dose-only effect; inactive = flat fitted curve, though single readings scatter.
Potency is the fitted concentration of half-maximal effect.

These molecules were tested on Zika virus NS2B-NS3 protease (assay: Primary screen GU AMC qHTS for Zika virus inhibitors (AID 1347154; note: nearly all actives have a fitted effect of over 70% in size)). Settings: Zika NS2B-NS3 unlinked protease, AMC fluorogenic substrate; series mostly up to 54.1 µM.
Outline: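 Unlinked Zika NS2B hydrophilic domain/NS3 protease domain noncovalent complex (25 nM final) in 10 mM Tris-HCl pH 8.0, 0.01% Tween 20, with AMC peptide substrate. Fluorescence (ex 340, em 450 nm) change over 15 min, room temperature; percent inhibition fitted to 4-parameter Hill equation.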
With `O=C(O)[C@@H]1CSCN1` the Potency was “inactive”. With `NC(CSCC(=O)O)C(=O)O` (stereo not given) the Potency was “inactive”. With `CN(C)CCCO[C@@H]1[C@H]2OC(C)(C)O[C@H]2O[C@@H]1C(O)CO` (stereo not given in full) the Potency was “inactive”. With `c1ccc2c(CC3=NCCN3)cccc2c1` the Potency was “inactive”. In the case of `O=c1cc[nH]c(=O)[nH]1`, the Potency is reported as “inactive”. `NCC(=O)CCC(=O)O` was tested, and the Potency was “inactive”. With `O=c1[nH]c(=O)c2[nH]c(=O)[nH]c2[nH]1` the activity change, negative = inhibition was -2.36% [at 6.83 µM]. With `CCCc1c(OCCCCc2nn[nH]n2)ccc(C(C)=O)c1O` the Potency was “inactive”. In the case of `Cc1ncc(COP(=O)(O)O)c(C=O)c1O`, the Potency is reported as “inactive”. `CC1=C(C/C=C(\C)CCC[C@H](C)CCC[C@H](C)CCCC(C)C)C(=O)c2ccccc2C1=O` was tested, and the Potency was “inactive”. In the case of `Cc1ccc(C(C)C)cc2c(C)ccc1-2`, the Potency is reported as “inactive”. For `CCCCN(CCCC)CCCOC(=O)c1ccc(N)cc1`, the Potency was “inactive”. With `N[C@H]1C(O)O[C@H](CO)[C@@H](O)[C@@H]1O` (stereo not given in full) the Potency was “inactive”. `[Cl][In]([Cl])[Cl]` was tested, and the Potency was 11.2 µM (active). With `NC(=O)NNc1ccccc1` the Potency was “inactive”. With `CN(C)CCN(Cc1ccccc1)c1ccccn1` the Potency was “inactive”. For `CC(=O)NC(Cc1ccccc1)C(=O)O` (stereo not given), the Potency was “inactive”. For `Cc1cc2c(cc1S(N)(=O)=O)S(=O)(=O)CCC2`, the Potency was “inactive”. In the case of `CC1(C)CO[C@@H](CC(=O)O)CN1`, the Potency is reported as “inactive”. In the case of `C=Cc1c(C)c2cc3[nH]c(cc4nc(cc5nc(cc1[nH]2)C(C)=C5CCC(=O)O)C(CCC(=O)O)=C4C)c(C)c3C=C`, the Potency is reported as “inactive”. In the case of `Cc1cc(CC(=O)O)n(C)c1C(=O)c1ccc(Cl)cc1`, the Potency is reported as “inactive”. `CN1CCCCC1CCN1c2ccccc2Sc2ccc(S(C)=O)cc21` (stereo not given) was tested, and the Potency was “inactive”. For `CCCOC(=O)c1ccccc1`, the Potency was “inactive”. `CCCCCCCCCCCCOS(=O)(=O)O` was tested, and the Potency was “inactive”. In the case of `C[C@H](N)[C@H](O)c1cccc(O)c1`, the Potency is reported as “inactive”. For `CC(C)(C)[C@]1(O)CCN2C[C@H]3c4ccccc4CCc4cccc(c43)[C@@H]2C1`, the Potency was “inactive”. In the case of `CC(C)(C)NCC(O)COc1ccc(NC(=O)NC2CCCCC2)cc1` (stereo not given), the Potency is reported as “inactive”. For `CC(O)CN(CCN(CC(C)O)CC(C)O)CC(C)O` (stereo not given), the Potency was “inactive”. `CCCCOC(=O)c1ccc(O)cc1` was tested, and the Potency was “inactive”. With `OCC(CO)N[C@H]1C[C@](O)(CO)[C@@H](O)[C@H](O)[C@H]1O` the Potency was “inactive”. In the case of `CCCCC(CC)COC(=O)c1ccccc1O` (stereo not given), the Potency is reported as “inactive”. With `O=C(O)c1ccccn1` the Potency was “inactive”. For `CCCCCCCCCCCCCCCCCCOCC(O)CO` (stereo not given), the Potency was “inactive”. In the case of `O=C1c2c(O)cccc2Cc2cccc(O)c21`, the Potency is reported as “inactive”. In the case of `CCC(=O)Nc1ccc(O)cc1`, the Potency is reported as “inactive”. Work on `C/C(=C(\CCOP(=O)(O)O)SC(=O)c1ccccc1)N(C=O)Cc1cnc(C)nc1N` yielded an activity change, negative = inhibition of 0.0847% [at 4.99 µM]. In the case of `O=S(=O)(O)NC1CCCCC1`, the Potency is reported as “inactive”. For `CCOC(=O)c1ccc(O)cc1`, the Potency was “inactive”. For `O=Cc1ccccc1C=O`, the Potency was “inactive”. For `O=C1NS(=O)(=O)c2ccccc21`, the Potency was “inactive”.
